This is an account of results in the supplement of paper PMC3334620.

Over roughly 33,000 sequences, “E-score (-0.5 to 0.5)” has its median near -0.054; the highest 2% begin near 0.39. Shown is part of a subset that was picked to be rich in the highest values.

The test addresses Ylr278c (UniProt Q05854). The test can be described thus: PBM E-score (8-mer binding enrichment) (E-score (-0.5 to 0.5)); higher = stronger / more preferred TF binding. The conditions noted are these: protein concentration: 200 nM; construct: GST-DNA-binding domain. In a few lines: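 Each ungapped eight-base word and its reverse complement, pooled, received an E-score from the Universal PBM Analysis Suite. Underlying scans, normalised with masliner, recorded fluorescent anti-GST bound to GST-tagged yeast transcription factors. These were applied at about 100-200 nM to universal all-10-mer Agilent arrays double-stranded by primer extension.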
Sequence of UniProt Q05854 (Q05854 whole entry, the tested form may be a part): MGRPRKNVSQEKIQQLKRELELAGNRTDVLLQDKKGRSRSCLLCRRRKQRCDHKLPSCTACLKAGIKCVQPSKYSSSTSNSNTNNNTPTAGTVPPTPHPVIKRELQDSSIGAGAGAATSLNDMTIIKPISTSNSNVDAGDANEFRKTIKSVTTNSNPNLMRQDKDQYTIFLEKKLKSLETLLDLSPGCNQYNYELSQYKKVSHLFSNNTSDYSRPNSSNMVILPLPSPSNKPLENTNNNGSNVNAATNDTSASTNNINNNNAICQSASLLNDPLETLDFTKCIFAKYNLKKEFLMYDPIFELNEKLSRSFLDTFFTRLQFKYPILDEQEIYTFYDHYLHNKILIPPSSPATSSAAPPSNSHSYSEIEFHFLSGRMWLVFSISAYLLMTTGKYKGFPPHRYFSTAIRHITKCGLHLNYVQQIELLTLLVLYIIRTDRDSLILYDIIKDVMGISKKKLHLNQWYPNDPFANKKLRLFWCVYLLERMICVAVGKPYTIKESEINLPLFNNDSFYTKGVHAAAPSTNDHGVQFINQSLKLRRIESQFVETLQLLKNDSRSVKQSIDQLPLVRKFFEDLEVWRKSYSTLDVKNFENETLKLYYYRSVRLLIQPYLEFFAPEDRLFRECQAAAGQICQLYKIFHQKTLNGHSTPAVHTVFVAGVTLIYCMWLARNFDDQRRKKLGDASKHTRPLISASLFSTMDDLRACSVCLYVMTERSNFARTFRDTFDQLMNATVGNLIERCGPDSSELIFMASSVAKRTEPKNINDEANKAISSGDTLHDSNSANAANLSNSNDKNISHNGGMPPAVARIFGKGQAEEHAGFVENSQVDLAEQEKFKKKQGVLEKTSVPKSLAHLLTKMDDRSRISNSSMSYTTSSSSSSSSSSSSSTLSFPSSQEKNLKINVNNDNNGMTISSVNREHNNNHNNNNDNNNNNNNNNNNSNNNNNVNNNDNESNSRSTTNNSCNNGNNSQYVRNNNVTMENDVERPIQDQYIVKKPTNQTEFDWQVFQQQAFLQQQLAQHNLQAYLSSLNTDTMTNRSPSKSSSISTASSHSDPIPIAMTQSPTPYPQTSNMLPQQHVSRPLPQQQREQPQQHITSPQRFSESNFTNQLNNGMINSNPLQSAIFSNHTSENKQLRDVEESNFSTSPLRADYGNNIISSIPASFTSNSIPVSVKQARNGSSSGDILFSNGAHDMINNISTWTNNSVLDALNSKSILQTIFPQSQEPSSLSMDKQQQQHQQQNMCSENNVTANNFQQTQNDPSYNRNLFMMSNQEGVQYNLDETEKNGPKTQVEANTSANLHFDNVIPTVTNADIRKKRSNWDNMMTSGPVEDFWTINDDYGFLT
Regarding AGGACTTC, the “PBM E-score” value was -0.0413.
Consider CCAAAGCA, for which the “PBM E-score” value is -0.107.
For GAAACCTC, the “PBM E-score” value was 0.0208.
Consider ATCGGAAC, for which the “PBM E-score” value was found to be 0.406.
On to CGGAGACG, for which the “PBM E-score” value came out at 0.415.
In the case of CTCCGGAC, the “PBM E-score” value came out at 0.477.
For TCGGGAAA the value was 0.35; for CTCCGTTC, 0.394; for CGTCTATC, 0.0841.
The figure for CTAAACAC is -0.033; for AATGCTGC it is -0.0877; for TAGCCGAA it is 0.141.
Take ACGGGATA: the “PBM E-score” value stood at 0.261.
For the sequence ACCCTTCG, the “PBM E-score” value was 0.0769.
As to AGAACCGG, the “PBM E-score” value is 0.345.
For the sequence GGCGACGA, the “PBM E-score” value is -0.172.
For ACATCGGA, the “PBM E-score” value is 0.377.
For the sequence CACGGAAG, the “PBM E-score” value was 0.228.
In the case of CGCGCGGA, the “PBM E-score” value stood at 0.398.
On to AACCCAGG, for which the “PBM E-score” value is -0.176.
As to TAATCGAA, the “PBM E-score” value was -0.0147.
As for AGCCCATG, the “PBM E-score” value is -0.131.
On to GGATCGGA, for which the “PBM E-score” value stood at 0.438.
On to CTATGCAG, for which the “PBM E-score” value was -0.166.
For AAGCTGCC, the “PBM E-score” value came to -0.234.
On to CGGAGACC, for which the “PBM E-score” value is 0.406.
For GGGAACTA the value was 0.11; for ATCTCCCC, -0.00596; for AAGCAATT, -0.0901.
With GTCACCCA, the “PBM E-score” value amounted to -0.109.
As for GTTGCTTA, the “PBM E-score” value was -0.107.
Take CTTCCGTA: the “PBM E-score” value is 0.215.
On to AGCCCTTA, for which the “PBM E-score” value was -0.232.
As for CCCCCGGA, the “PBM E-score” value amounted to 0.395.
ACCCCGGG: the “PBM E-score” value is 0.404.
For the sequence AGGTCCAA, the “PBM E-score” value came to -0.179.
Turning to CATGGCAC, the “PBM E-score” value was 0.133.
Turning to ACGGATTA, the “PBM E-score” value amounted to 0.205.
Take CGAAAGAC: the “PBM E-score” value was 0.133.
Take CACTGTAC: the “PBM E-score” value turned out to be -0.378.
On to CGGAATAC, for which the “PBM E-score” value was found to be 0.423.
For the sequence GTTCCGCA, the “PBM E-score” value is 0.289.
For CGGGGATA the value was 0.349; for CATCGGCG, 0.304; for ATTTTCCC, 0.063.
Regarding AAAGCGAT, the “PBM E-score” value is 0.0361.
Take AATTTCCT: the “PBM E-score” value was 0.0327.
For AACTCCCT, the “PBM E-score” value is -0.072.
For the sequence TATCCGCA, the “PBM E-score” value is 0.271.
For ACTCAATA, the “PBM E-score” value is -0.101.
For GTGGTATA the value was -0.188; for AACGGAGA, 0.393.
Take CACTCCGA: the “PBM E-score” value was determined as 0.454.
For GTCCGAAC the value was 0.401; for GTCCAAGA, -0.185; for TACTCCTA, -0.187.
With GCGGCCGA, the “PBM E-score” value turned out to be 0.188.
For TAAGAGGA, the “PBM E-score” value turned out to be -0.0178.
For CGGCGGCC the value was 0.322; for AAGAGACT, -0.101.
TAATTCCA: the “PBM E-score” value was -0.0294.
For CGGACCAC, the “PBM E-score” value is 0.293.
Turning to CTTCCGAA, the “PBM E-score” value was 0.371.
The figure for CCGCCCGC is 0.349.
Consider ACCCGCCG, for which the “PBM E-score” value stood at 0.307.
On to AACTCCCC, for which the “PBM E-score” value was 0.266.
For CCGCGCCG the value was 0.4; for ATGGTGTG, -0.23; for TAGTCCGA, 0.415.
For the sequence CCGCGGAC, the “PBM E-score” value was 0.429.
In the case of ATCGGAGC, the “PBM E-score” value is 0.458.
Regarding ACAGGGCC, the “PBM E-score” value turned out to be 0.0175.
For AACTCCCA the value was 0.155; for AGGCTCCG, 0.39.
For CCGCTGCA the value was 0.0719; for CGCAATTA, 0.23.
Consider AATTAGCC, for which the “PBM E-score” value came to 0.0197.
Take CCGATCGA: the “PBM E-score” value was 0.226.
For ATCCTCCC the value was 0.0358; for CCACATCC, 0.0271; for AGTATCTG, -0.207.
GTTCTTCA: the “PBM E-score” value came out at -0.192.
For the sequence AAGTCCTG, the “PBM E-score” value was -0.106.
With AAAGCTAT, the “PBM E-score” value was -0.0422.
In the case of ACTATTGC, the “PBM E-score” value is 0.0531.
In the case of CATCCTTC, the “PBM E-score” value was -0.0925.
With GGTCCGTA, the “PBM E-score” value was determined as 0.304.
Consider CGACTGAG, for which the “PBM E-score” value stood at -0.181.
Regarding ACACATCA, the “PBM E-score” value was 0.0404.
As to AATTCCCT, the “PBM E-score” value was -0.103.
Consider AACTTGTC, for which the “PBM E-score” value is 0.0361.
In the case of CATGCTAG, the “PBM E-score” value is -0.256.
On to CCCCGAGG, for which the “PBM E-score” value is 0.245.
Take CGGGAATA: the “PBM E-score” value came to 0.374.
Regarding ATATCTCA, the “PBM E-score” value turned out to be 0.0231.
As to AAGCTCTG, the “PBM E-score” value was -0.356.
The figure for GTCTTACA is -0.252; for AGCGCCAT it is -0.199; for CACACCGG it is 0.283.
As for AGAGTCCG, the “PBM E-score” value turned out to be 0.347.
Consider CTACACGC, for which the “PBM E-score” value is -0.235.
Take CGGAGATA: the “PBM E-score” value stood at 0.483.
The figure for AATCGGAT is 0.384.
For GCCCGGGA the value was 0.341; for GGGATGAC, 0.0341.
With TAATCCGA, the “PBM E-score” value came to 0.359.
As to CAAGTTAC, the “PBM E-score” value is 0.0544.
For the sequence ATGGAGTA, the “PBM E-score” value stood at 0.0152.
In the case of ATACCCCC, the “PBM E-score” value turned out to be 0.0218.
CACCTAAG: the “PBM E-score” value was -0.134.
For CAATCGGG the value was 0.219; for AGGAATAG, 0.102.
For CGGAACAG, the “PBM E-score” value is 0.388.
For TCAAAGCA, the “PBM E-score” value was -0.174.
Regarding ACGTACTG, the “PBM E-score” value was -0.138.
As to AGTCCGTA, the “PBM E-score” value was 0.328.
In the case of CGCGGACA, the “PBM E-score” value was 0.345.
For CGTCCGCA, the “PBM E-score” value is 0.246.
For ACGCCGCC, the “PBM E-score” value is 0.279.
Consider CCGGACGG, for which the “PBM E-score” value came to 0.396.
Turning to TCGCGGAA, the “PBM E-score” value turned out to be 0.342.
Turning to AGGCGGCG, the “PBM E-score” value worked out at 0.193.
ATTGGAAG: the “PBM E-score” value stood at -0.0562.
On to GCTAAGAC, for which the “PBM E-score” value amounted to -0.0188.
